Test results reported in PubChem BioAssay (EPA / NIEHS).
Inconclusive results are not listed. Active and inactive are the calls of the source. How the source made its calls, unless noted: active means hit-call score of the fitted dose curve at least 0.9, where 1 is the maximum; inactive means score below 0.9.

Assays:
[1] = CCTE_Shafer_MEA_acute_firing_rate_mean: CCTE's Neural Acute Assay for Mean Firing Rate, Shafer Lab (AID 2284009);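 further: analyzed for loss of signal so actives lower firing rate relative to DMSO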
In short: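 Primary rat cortical neurons on 16-electrode MEA wells were exposed on DIV 13 or 15 to compound (0.03-40 uM). Spike counts per recording time, averaged over electrodes, were compared between 40-min baseline and 40-min post-exposure recordings as percent change.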

[2] = CCTE_Shafer_MEA_acute_burst_duration_mean: CCTE's Neural Acute Assay for Mean Burst Duration, Shafer Lab (AID 2284014);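 further: hits are decreases in mean burst duration relative to DMSO controls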
In short: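 Mean burst duration was compared between a 40 min baseline and a 40 min recording in the presence of compound (0.03-40 uM, 37 C), giving percent change per well. Cultures were rat cortical neurons at DIV 13 or 15; wells needed ≥10 active electrodes.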

[3] = CCTE_Shafer_MEA_acute_interburst_interval_mean: CCTE's Neural Acute Assay for Mean Interburst Interval, Shafer Lab (AID 2284016);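 further: percent change of mean interburst interval versus each well's own pre-dose baseline; curves fitted for decrease in interburst interval relative to DMSO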
In short: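 Primary rat cortical neurons on 16-electrode MEA wells were recorded 40 min at baseline on DIV 13 or 15, then 40 min after compound (0.03-40 uM), at 37 C. Value is percent change in mean interburst interval per well, DMSO as negative control.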

[4] = CCTE_Shafer_MEA_acute_burst_percentage_mean: CCTE's Neural Acute Assay for Percentage of Spikes in a Burst, Shafer Lab (AID 2284017);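 on AC50: curve fitted for loss of signal so potency reflects decreased burst percentage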
In short: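 Primary rat cortical neurons on 16-electrode MEA wells; 40 min baseline recorded at DIV 13 or 15, then 40 min after compound (0.03-40 uM) at 37 C. Well-mean fraction of spikes in single-electrode bursts; percent change from baseline, DMSO as negative control.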

[5] = CCTE_Shafer_MEA_acute_burst_percentage_std: CCTE's Neural Acute Assay for Standard Deviation of Burst Percentage, Shafer Lab (AID 2284018);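 further: fitted in the negative direction so actives lower burst percentage SD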
In short: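 Value is percent change from baseline in the across-electrode SD of spikes-in-bursts percentage, wells with >/= 10 active electrodes. Acute 40-min exposure to 0.03-40 uM on DIV 13 or 15 rat cortical cultures, recorded at 37 C after 40-min baseline.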

[6] = CCTE_Shafer_MEA_acute_per_network_burst_spike_number_mean: CCTE's Neural Acute Assay for Average Number of Spikes in a Network Burst, Shafer Lab (AID 2284019);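 on AC50: curve fitted for loss of signal so actives reduce spikes per network burst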
In short: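 Percent change from baseline in mean spikes per network burst, spikes detected at 8x rms noise. Each compound at 0.03-40 uM in at least three wells of rat cortical cultures, recorded 40 min before and 40 min during exposure.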

[7] = CCTE_Shafer_MEA_acute_per_network_burst_electrodes_number_mean: CCTE's Neural Acute Assay for Mean Number of Electrodes in a Network Burst, Shafer Lab (AID 2284021);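 further: curves fitted for decreases only so hits reduce electrodes per burst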
In short: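 Percent change from baseline was computed as mean electrode count per network burst, comparing 40 min recordings before and during compound (0.03-40 uM) exposure. Cultures were rat cortical neurons at DIV 13 or 15, recorded on MEAs at 37 C with an adaptive 8x rms threshold.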

[8] = CCTE_Harrill_HTTr_Viability_MCF7: CCTE's 6-hour Cell Viability Assessment for the High-Throughput Transcriptomics (HTTr) Platform, in MCF-7 cells cultured in DMEM + 10% fetal bovine serum, Harrill Lab (AID 2284010)
In short: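 Eight-point concentration series, six-hour exposure. Propidium iodide exclusion imaged to assess membrane integrity as a cytotoxicity readout; bidirectional fitting was done with DMSO as negative control and activity baseline.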

[9] = CCTE_Harrill_HTTr_Apoptosis_MCF7: CCTE's 6-hour Apoptosis Assessment for the High-Throughput Transcriptomics (HTTr) Platform, in MCF-7 cells cultured in DMEM + 10% fetal bovine serum, Harrill Lab (AID 2284011)
In short: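 High-content imaging of CellEvent Caspase 3/7 Green signal follows a six-hour exposure, with eight concentrations per chemical. MCF-7 cells grown in DMEM plus 10% fetal bovine serum; activity fitted in both directions against DMSO.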

[10] = CCTE_Harrill_HTTr_CellCount_MCF7: CCTE's Cell Proliferation Assessment for the High-Throughput Transcriptomics (HTTr) Platform, Harrill Lab (AID 2284012; active means hit-call score of the fitted dose curve at least 0.9, where 1 is the maximum;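 further: count of Hoechst-stained nuclei per well by high-content imaging in MCF-7 cells; cells exposed to compound for six hours; intended direction is loss of nuclei count meaning fewer cells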)
In short: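 For this full-screen endpoint, MCF-7 cultures received eight compound dilutions for six hours. Well nuclei counts from Hoechst imaging were analyzed relative to DMSO.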

Measured: AC50

c1ccc2n[nH]nc2c1
not listed: [8] | [9] | [10]
inactive: all other assays above

CC(C)(c1cc(Br)c(O)c(Br)c1)c1cc(Br)c(O)c(Br)c1
active: [4] 19.1 µM
not listed: [9] | [10]
inactive: all other assays above

c1ccc2ccccc2c1
inactive: [8]

NCc1cccc(C2CCN(C(=O)c3ccc(C#Cc4ccccc4F)o3)CC2)c1
active: [1] 9.02 µM | [8] 50 µM | [9] 61.4 µM | [3] 4.14 µM | [4] 30.8 µM | [7] 20 µM
inactive: [10] | [2] | [5] | [6]

Cc1cc2c(cc1C(F)(F)F)N(C(=O)Nc1ccc(Oc3cccnc3C)nc1)CC2
not listed: [9] | [10]
inactive: all other assays above

CCCCOC(=O)c1ccc(O)cc1
active: [3] 31 µM | [4] 31.1 µM
inactive: all other assays above

CC(C)(C)c1cc(/C=C2\SC(N)=NC2=O)cc(C(C)(C)C)c1O
active: [1] 14.8 µM | [3] 14.6 µM
not listed: [9]
inactive: all other assays above

O=C1O[C@H]([C@@H](O)CO)C(O)=C1O
inactive: all assays above

CC/C(=C(/CC)c1ccc(O)cc1)c1ccc(O)cc1
active: [1] 8.49 µM | [4] 10.6 µM | [5] 35.4 µM | [6] 5.3 µM | [7] 20 µM
inactive: [8] | [2] | [3]

CCO[Si](CCCNC(N)=O)(OCC)OCC
inactive: [8]

O=C(O)c1ccccc1-n1cc(C(=O)O)c(=O)c2cc(Nc3c(F)cc(F)cc3Cl)c(Cl)cc21
inactive: all assays above

CCN(Cc1cccc(S(=O)(=O)O)c1)c1ccc(C(=C2C=CC(=[N+](CC)Cc3cccc(S(=O)(=O)O)c3)C=C2)c2ccccc2S(=O)(=O)[O-])cc1
not listed: [9]
inactive: all other assays above

CC[C@@H]1C[C@H](N(Cc2cc(C(F)(F)F)cc(C(F)(F)F)c2)C(C)=O)c2cc(C(F)(F)F)ccc2N1C(=O)OC(C)C
active: [2] 4.21 µM
not listed: [10]
inactive: all other assays above

CCCCCCCCOC(=O)c1cc(O)c(O)c(O)c1
active: [1] 4.46 µM | [4] 5.8 µM | [5] 7.82 µM | [7] 8.24 µM
not listed: [9]
inactive: all other assays above

CC(O)CC(C)(C)O (configuration not stated)
inactive: all assays above

C[C@]12CC[C@@H]3c4ccc(O)cc4CC[C@H]3[C@@H]1CC[C@H]2O
inactive: all assays above

CN(C[C@@H](CC[N+]12CCC(C3CCCCC3)(CC1)CC2)c1ccc(Cl)c(Cl)c1)C(=O)c1cc(C(F)(F)F)cc(C(F)(F)F)c1
active: [1] 0.273 µM | [8] 78.6 µM | [2] 1.19 µM | [4] 8.36 µM | [5] 2.53 µM | [7] 5 µM
inactive: [10] | [3] | [6]

CC(=O)N1CCN(c2ccc(OC[C@H]3CO[C@](Cn4ccnc4)(c4ccc(Cl)cc4Cl)O3)cc2)CC1
active: [4] 33 µM | [5] 32.9 µM
not listed: [9]
inactive: all other assays above

CCN(CC)C(=O)c1cc(S(=O)(=O)Cc2ccccc2)c(N2CCC(c3ccccc3)CC2)cc1N(CC)CCN(C)C
active: [1] 3.04 µM | [2] 0.553 µM | [4] 13 µM | [6] 1.57 µM
inactive: all other assays above

COc1cccc([C@H](O)C2CCN(CCc3ccc(F)cc3)CC2)c1OC
active: [1] 2.87 µM
not listed: [9] | [10]
inactive: all other assays above

CO[C@H]1/C=C/O[C@@]2(C)Oc3c(C)c(O)c4c(O)c(c(/C=N/N5CCN(C)CC5)c(O)c4c3C2=O)NC(=O)/C(C)=C\C=C\[C@H](C)[C@H](O)[C@@H](C)[C@@H](O)[C@@H](C)[C@H](OC(C)=O)[C@@H]1C
active: [6] 12.5 µM
not listed: [9] | [10]
inactive: all other assays above

CN(C)C(=O)C1(N2CCCCC2)CCN(CC[C@@]2(c3ccc(Cl)c(Cl)c3)CN(C(=O)c3ccccc3)CCO2)CC1
inactive: [8] | [10] | [3] | [5]
active: [1] 3.28 µM | [2] 1.81 µM | [4] 19.4 µM | [6] 2.5 µM | [7] 22.4 µM

CN(C)c1ccc(C(=C2C=CC(=[N+](C)C)C=C2)c2ccc(N(C)C)cc2)cc1
active: [1] 0.406 µM | [8] 14.4 µM | [4] 2.07 µM | [5] 2.72 µM
inactive: all other assays above

c1ccc(C[n+]2cccc3ccccc32)cc1
inactive: [8]

Cc1c2ccccc2c(C)c2c1ccc1ccccc12
active: [1] 20 µM | [3] 7.49 µM | [4] 29.7 µM | [5] 35.2 µM
not listed: [9]
inactive: all other assays above

OC12N=C(c3ccccc3)SC1Cc1cc(Cl)ccc12 (configuration not stated)
inactive: [8] | [9] | [10] | [6]
active: [1] 6.86 µM | [2] 20 µM | [3] 6.48 µM | [4] 32.6 µM | [5] 30.7 µM | [7] 32.5 µM

CCCCCCCCOc1ccc(C(=O)c2ccccc2)c(O)c1
inactive: [8]

NC(=O)c1nc(-c2cccc(-c3cc(F)ccc3OCC(F)(F)C(F)(F)F)c2)n[nH]1
active: [1] 0.649 µM | [4] 7.48 µM | [5] 2.16 µM | [6] 0.16 µM
not listed: [9]
inactive: all other assays above

CN1C(=O)CC[C@H]1c1cccnc1
not listed: [10]
inactive: all other assays above

CC1=CC(=O)/C(=C(/C)O)C(=O)O1
not listed: [8] | [9] | [10]
inactive: all other assays above

O=c1[nH]sc2ccccc12
active: [1] 0.0286 µM | [3] 34.3 µM | [4] 20 µM
inactive: all other assays above

CCCCCCCCCCCCO
active: [4] 25.5 µM
not listed: [10]
inactive: all other assays above

Clc1ccccc1C(c1ccccc1)(c1ccccc1)n1ccnc1
active: [1] 5.03 µM | [4] 7.02 µM | [5] 9.25 µM | [7] 2.24 µM
inactive: [8] | [2] | [3] | [6]

Cc1cn([C@H]2C[C@H](N=[N+]=[N-])[C@@H](CO)O2)c(=O)[nH]c1=O
not listed: [9]
inactive: all other assays above

COc1cc(C(=O)NC2CCN(C)CC2)ccc1Nc1ncc2c(n1)N(C1CCCC1)CC(F)(F)C(=O)N2C
inactive: [8] | [10] | [5]
active: [1] 7.05 µM | [2] 1.85 µM | [3] 3.83 µM | [4] 15 µM | [6] 3.69 µM | [7] 5.23 µM

CC(C)(O)c1ccc(CNC(=O)c2cccnc2Oc2ccc3nonc3c2)cc1
inactive: [8]

CC[C@H](NC(=O)c1cc(F)ccc1NS(=O)(=O)c1cccc2cccnc12)c1ccccc1
inactive: [8]

CCCCOC(=O)CC(CC(=O)OCCCC)(OC(C)=O)C(=O)OCCCC
inactive: [8] | [10]

CCOC(=O)O[C@H](C)OC(=O)c1ccc2c(c1)cc(C(=O)NC1CCN(C(C)C)CC1)n2Cc1cc(-c2ccc(Cl)s2)on1
inactive: [10]
active: [8] 76.7 µM | [9] 72.2 µM

COc1ccc2cc(S(=O)(=O)N[C@H](CC(=O)N[C@H](Cc3ccc(CN4[C@H](C)CCC[C@@H]4C)cc3)C(=O)N(C)C(C)C)c3ccc4c(c3)OCO4)ccc2c1
inactive: [8] | [9] | [10]

O=c1c(-c2ccc(O)cc2)coc2cc(O)cc(O)c12
inactive: [8] | [9] | [10]

CCCCCCCCN(C)CCCCCCCC
inactive: [8]

O=CCCCC=O
inactive: [8] | [10]

Cc1ccc2oc(CN(Cc3ccccc3)C(=O)Nc3c(F)cc(F)cc3F)c(-c3ccc(Cl)cc3)c2c1
inactive: [8] | [10]

OCCO
inactive: [8] | [9] | [10]

O=C(O)c1ccccc1C(=O)OCc1ccccc1
inactive: [8] | [10]

O=C(OCCCCCCOC(=O)c1ccccc1)c1ccccc1
inactive: [8] | [10]

Cc1ncc(CO)c(CO)c1O
inactive: [8] | [9] | [10]

Clc1cc(Cl)c2c(c1)N=C1CCCCCN1C2
inactive: [8] | [10]

CC1(C)NC(=O)N(c2ccc([N+](=O)[O-])c(C(F)(F)F)c2)C1=O
inactive: [8]

Oc1ccc2ccccc2c1
inactive: [8] | [9]

CCCOC(=O)c1cc(O)c(O)c(O)c1
inactive: [8] | [10]

CCCCCCCCCCCO
inactive: [8] | [10]

Cc1oc2c(NC(=O)c3c(Cl)cccc3Cl)cccc2c1C(C)(C)O
inactive: [8] | [10]
